Only some compounds are listed: those with a hit (about 2.3% of all), similar ones and a draw of the others.
ATXN viability: reduces viability in counter-screen for ATXN expression inhibitors | S2 cells (HEK-293 line with an ATXN2-luciferase reporter) viability, CellTiter-Fluor protease fluorescence, 24 h | Potency, µM (titrated, usually from 56.7 µM), most hits filed as cytotoxic | actives 0.49% (n = 400,000) | AID 651635; further: nearly all actives have a fitted effect of over 40% in size
ATXN2 expr inh: ATXN2 expression inhibition | HEK-293 ATXN2-luciferase reporter, luminescence, 24 h | Potency, µM (doses to about 57 µM), for the others: at the top dose activity change, negative = inhibition, usual class: inhibitors | actives 0.72% (n = 360,000) | AID 1745845; further: on the % scale 0 is the no-effect control and ±100 the full control effect; nearly all actives have a fitted effect of over 55% in size
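qHTS (up to 57 uM final) was run with 24 h compound exposure of reporter cells at 37 °C. Each well was multiplexed: SteadyGlo luminescence measured ATXN2-luciferase expression after a fluorogenic Gly-Phe-AFC viability readout (25 uM final).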
HepG2 tox: HepG2 cytotoxicity, counter-screen for TGF-b inhibitors; HepG2 CAGA-GFP viability, ATP luminescence, 18 h; AID 588856; actives 0.76% (n = 410,000); Potency, µM (highest dose often 46.1 µM), for the others: at the highest dose activity change, negative = cytotoxicity, actives largely listed as cytotoxic
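HepG2 CAGA-GFP cells (1000/well, DMEM with 1% FBS) received compound, then TGF-beta at 500 pg/mL final, and were incubated 18 hours at 37 degrees C. Viability was read by CellTiter-Glo luminescence. Media-only wells were set as complete cell-killing and DMSO as no toxicity.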
TGFb inhibitor: inhibitors of TGF-b signaling. Potency, µM (highest dose often 46.1 µM), without a hit: at the highest dose activity, negative = inhibition, hits mostly inhibitors. HepG2 CAGA-GFP TGF-b/SMAD3 reporter, GFP fluorescence, 18 h; TGF-beta stimulated, 500 pg/mL final. AID 588855. actives 1.2% (n = 410,000); further: on the % scale 0 is the no-effect control and ±100 the full control effect; nearly all actives have a fitted effect of over 65% in size
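Inhibition was scored as loss of TGF-beta-induced (500 pg/mL final, 18 hours, 37 degrees C) GFP in HEPG2 cells carrying a CAGA-GFP reporter, in DMEM with 1% FBS. Well GFP was summed per cell; Activity was normalised to unstimulated and stimulated DMSO wells, then concentration-response fitting.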
Starred values were filed as active, the others as inactive; i = inactive; ? = inconclusive; . = not tested or not shown. The call rests on the fitted dose curve; in most records, active means well fitted curve in the direction sought with a large enough effect; inconclusive means small, poorly fitted or top-dose-only effect, or another doubt; inactive means no such curve, though single readings can be large; an effect the other way counts as inactive or inconclusive. Potency means the concentration at half of the fitted maximal effect.

SMILES	ATXN viability	ATXN2 expr inh	HepG2 tox	TGFb inhibitor
Cc1ccc(-c2csc(NC(=O)c3cc([N+](=O)[O-])ccc3N3CCOCC3)n2)cc1	i	.	5%	2%
CC(=O)Nc1cc(-c2cccc(C(=O)NCCN(C)C)c2)cn2c(-c3cccc(C(F)(F)F)c3)cnc12	32µM*	-3%	13µM*	?
Cc1ccc(NC2=C(c3ccc(C(F)(F)F)cc3)C(=O)c3ccccc32)cc1C	i	62%	13µM*	0%
CCOC(=O)c1c(C)[nH]c(C)c1S(=O)(=O)NCCN1CCN(c2cc(Cl)ccc2C)CC1	i	.	-115%	11µM*
COc1ccc(S(=O)(=O)Nc2ccc(O)c3ccccc23)cc1	20µM*	?	-100%	?
O=C(Nc1ccc2c(c1)CCCN2C(=O)c1cccs1)c1ccc(F)c(F)c1	25µM*	?	-19%	?
COC(=O)c1ccc(NC(=O)CN(Cc2ccccc2)S(=O)(=O)c2ccc(Cl)cc2)cc1	?	?	-22%	18µM*
O=C1c2ccccc2C(=O)c2c(/C=C/N3CCCCC3)ccnc21	?	?	3.5µM*	?
COC(=O)c1cc(CNC(=O)c2cnsn2)cc(NC(=O)c2ccccc2OC)c1	i	.	.	.
Cc1ccc(NC(=O)c2ccccc2)cc1	i	-14%	-14%	-3%
CCn1c(-c2ccccc2F)nc2cc(NC(C)=O)cc(C(=O)N(C)Cc3cn(C)nc3C)c21	i	.	.	.
O=C(COc1ccccc1C(=O)Nc1cccc(F)c1)Nc1ccc(Br)cc1	.	.	2%	2%
Cc1nn(C)cc1CN1CCOc2ccc(C(C)(O)COc3ccccc3)cc2C1 (centres undefined)	i	.	.	.
Nc1c(C(=O)NCC2CCCO2)sc2nc3c(c(-c4ccco4)c12)CC/C3=C\c1ccco1 (centres undefined)	i	4%	6%	18µM*
Fc1ccc(Nc2nc(NCc3ccccc3)nc3ccsc23)cc1	?	?	13µM*	?
C/C(=N\NC(=O)c1cc(-c2cccs2)nc2ccccc12)c1ccccn1	i	2.8µM*	-14%	?
Cc1ccc(C(=O)NCCN(C)C)c(C)c1	?	3%	-2%	-7%
CC1CCN(c2ccccc2NC(=O)c2ccc([N+](=O)[O-])o2)CC1	i	2%	5%	17%
CCOc1ccc(/C=C/C(=O)Nc2ccc3nc(N(CC)CC)cc(C)c3c2)cc1OC	.	.	-56%	?
CCC1C(=O)NCCN1Cc1ccc2c(c1)CN(Cc1ccc3c(c1)OCCO3)CCO2 (centres undefined)	i	.	.	.
Cc1ccc(S(=O)(=O)Nc2ccc3c4c(cccc24)CC3)c(C)c1	i	-29%	-5%	?
O=C(CCN1C(=O)/C(=C/c2ccccc2Cl)SC1=S)Nc1ccccn1	i	.	-30%	-11%
COc1ccc(S(=O)(=O)CCC(=O)NCCc2ccc(Cl)cc2)cc1	i	-9%	13µM*	?
Cc1csc(N/N=C/c2ccc([N+](=O)[O-])cc2)n1	i	33%	-5%	-4%
O=[N+]([O-])c1ccccc1/C=C/c1ccnc2ccccc12	.	.	-26%	-1%
SMILES	ATXN viability	ATXN2 expr inh	HepG2 tox	TGFb inhibitor
CCCC[C@H](CN[C@@H](CNC)[C@H](C)CC)NCCC12CCC(CC1)C2	28µM*	28µM*	-102%	?
Cc1ccc(N=Cc2cccc(O)c2O)c(C)c1	.	.	-61%	?
Cc1oc(=O)oc1COC(=O)[C@@H]1N2C(=O)[C@@H](NC(=O)[C@H](N)c3ccccc3)[C@H]2SC1(C)C	i	3%	.	.
COc1cc2c(NC3CCN(C)CC3)nc(N3CCCN(C)CC3)nc2cc1OCCCC(C)C	.	.	3.5µM*	2.8µM*
C[N+]1(CC(=O)c2ccccc2)CCc2ccccc2C1 (centres undefined)	.	.	8%	10%
N#CCC(=O)N/N=C/c1ccc(Cl)cc1	i	14%	37%	21%
Cn1cc(CNC2CCN(c3cccc(NC(=O)c4cccnc4)c3)CC2)cn1	i	.	.	.
CCc1c(O)cc(O)c(C(=O)c2ccc(OCCN3CCOCC3)c(OC)c2)c1CC(=O)N(CCOC)CCOC	.	1.1µM*	.	.
COc1ccc2ccccc2c1/C=N/Nc1ccc(Cl)c(C(=O)O)c1	i	22%	-4%	-15%
Cc1ccc2nc(C3CCCCC3)c(Cc3cccc(F)c3)n2c1	?	?	-12%	?
CCCC(=O)OCCNc1cc(Sc2nccn2C)c2nonc2c1[N+](=O)[O-]	.	20µM*	-98%	16µM*
Cc1ccc(-c2n[nH]c3c2C(c2ccccc2)N(c2ccc(C(=O)O)cc2)C3=O)cc1 (centres undefined)	i	8%	6%	4%
COc1ccc(-c2cc3nc(C)n(N)c(=O)c3s2)cc1	i	.	2.8µM*	31%
O=c1[nH][nH]c(-c2ccccc2)c1-c1ccccc1	i	-1%	-1%	13%
C[N+]1(CCCOC(=O)C2(c3ccccc3)CCCC2)CCOCC1	i	-2%	11µM*	?
CN(C)c1ccc(/C=C/c2c3c(nc4ccccc24)CCCC3)cc1	.	.	5%	0%
COc1ccc2c(c1)OC(C)CN(CCC(=O)NCC1OCCc3ccccc31)C2 (centres undefined)	i	.	.	.
O=c1c2c(nc3c(-c4ccc(Cl)cc4)c[nH]n13)CCCC2	?	16µM*	-22%	?
C[C@@H](CN1CC(=O)NC(=O)C1)N1CC(=O)NC(=O)C1	i	?	.	.
COc1ccc2c(c1)c(C1=C(c3c[nH]c4ccccc34)C(=O)NC1=O)cn2CCCN(C)C	.	22µM*	.	.
Cc1ccc(SC[C@H](Cc2ccccc2)N2CC[C@@H](C(C)(C)C)CCC2=O)cc1	.	.	1%	-10%
